Compound activity from PubChem.
Pf apPOL inh: Pf-apPOL DNA polymerase inhibition. Recombinant Pf-apPOL, molecular beacon fluorescence, 1.5 h. inhibition, % at 10 µM. actives 0.25% (n = 210,000)
mHTT CaM bind: inhibitors of human mutant huntingtin-calmodulin interaction; P42858; AlphaScreen His-mHTT/GST-CaM binding, luminescence; inhibition, % at 15 µM; actives 3.6% (n = 190,000)
Each line names hits and unclear results; the compound was inactive in the other large screens; ! = not confirmed by another sample. The sample as a whole holds a higher share of hits than the screen did. Cut-off read from the data, not from the text of the source: active = inhibition above about 50%; inactive = the rest.

O=C1NC(=Nc2ccccc2)S/C1=C/c1cc(I)ccc1O	mHTT CaM bind 52
O=C(C1CCC1)N1CCN(C2=NN=C(c3cccs3)CS2)CC1	mHTT CaM bind 78
O=C1CN(C(=O)c2ccc(F)cc2)C(c2ccc(F)cc2)c2cc(Br)ccc2N1 (centres undefined)	none
c1ccc(N=Nc2ccc(Nc3ccccc3)cc2)cc1	none (no result: mHTT CaM bind)
CCN(CC)c1nc(C)nc2sc(C(=O)Nc3cc(Cl)c(OC)cc3OC)c(C)c12	none
Cc1ccc(-c2cc(C(=O)Nc3cccnc3)c3ccccc3n2)o1	none
COc1ccc(C2Nc3c(C)ccc(Cl)c3C3C=CCC32)cc1[N+](=O)[O-] (centres undefined)	none
O=C1NC(=Nc2ccc(F)cc2)S/C1=C/c1ccco1	mHTT CaM bind 68
CCCCC(=O)N1CCc2c(c(C(=O)NCc3cccc(C)c3)nn2C)C1	mHTT CaM bind 59
CCNc1nc(NC(C)C)nc(OCCNS(=O)(=O)c2cc(C)ccc2C)n1	none
N#Cc1c(N=Cc2ccco2)sc2c1CCCC2	none (no result: Pf apPOL inh)
Cc1ccc(C(=O)N2CCN(S(=O)(=O)c3ccccc3)C2c2ccc(N(C)C)cc2)cc1 (centres undefined)	mHTT CaM bind 53
COc1ccccc1C1CC(c2ccccc2F)=NN1C(=O)CN1CCCCC1 (centres undefined)	none
COc1ccc(C2CCCN2C(=O)Nc2ccc3c(c2)OCCO3)cc1 (centres undefined)	none
COCCCN1COc2ccc3c(=O)c(-c4ccccc4OC)c(C(F)(F)F)oc3c2C1	none
O=C(c1ccccc1)N1CCC(CCNS(=O)(=O)c2cc(F)ccc2F)CC1	none
COc1ccc(C(=O)Nc2ccc(NC(=O)c3cccc(Cl)c3)cc2)cc1[N+](=O)[O-]	none
COc1cc(OC)c2c(-c3ccccc3)cc(=O)oc2c1C(CCN1CCCCC1)c1ccc2c(c1)OCO2 (centres undefined)	mHTT CaM bind 99.1
COc1ccccc1C1CC(c2ccc(Br)cc2)Nc2nc(N)nn21 (centres undefined)	none
CCOc1ccccc1NC(=O)c1c(NC(=O)CN2CCOCC2)sc2c1CCC2	none
Cn1ncc(N2CCCC(C(=O)NCc3ccccc3)C2)cc1=O (centres undefined)	none
Cc1ccc(N2C(=O)C3C4C=CC(C5CC45)C3C2=O)cc1Cl (centres undefined)	none
Cc1cc(C)c(NC(=O)Cn2nc3c4c(cccc4c2=O)-c2ccccc2-3)c(C)c1	none
CCN1c2ccc(Cl)cc2C(=O)NC12CCN(C(=O)Nc1cccc(OC)c1)CC2	none
Cc1cc(/C=N/NC(N)=S)c(C)n1-c1sc2c(c1C#N)CCCC2	mHTT CaM bind active (no result: Pf apPOL inh)
Cc1n[nH]c(C)c1Sc1ccccc1N=Cc1c(C)[nH]n(-c2ccccc2)c1=O	mHTT CaM bind 88
O=C1C(=O)N(Cc2c(Cl)cccc2Cl)c2ccccc21	none
Cc1ccc(S(=O)(=O)N2CCc3c(c(-c4nc(-c5ccccc5)no4)nn3C)C2)cc1C	none
Cc1ccc(S(=O)(=O)c2cc3c(=O)n4ccccc4nc3n(Cc3ccco3)c2=N)cc1	mHTT CaM bind 52.0
COc1ccc(OC)c(CNC(=O)C2CCN(c3nccc(C)n3)CC2)c1	none
Ic1cccc(CSc2nnnn2-c2ccc3c(c2)OCO3)c1	none
Cc1ccc(S(=O)(=O)c2cc3c(=O)n4cc(C)ccc4nc3n(Cc3ccco3)c2=N)cc1	none
O=C1c2ccccc2C(=O)c2c1oc1c3c(ccc21)OCN(CCC1=CCCCC1)C3	mHTT CaM bind 79
Cc1sc(C(=O)N2CCCC2)c2ncnc(NCc3cccc(Cl)c3)c12	none
COc1cccc(CC(=O)Nc2nnc(C3CC(=O)N(c4ccccc4)C3)o2)c1 (centres undefined)	mHTT CaM bind 86.5
CCN(CCNC(=O)CN1C(=O)/C(=C/c2ccccc2F)Sc2ccccc21)c1ccccc1	none
COc1ccc(S(=O)(=O)Nc2ccc(Nc3ccccc3)cc2)cc1	mHTT CaM bind 89
C=CCn1c(=N)c(S(=O)(=O)c2ccc(Cl)cc2)cc2c(=O)n3cc(C)ccc3nc21	none
O=C(NCCCn1ccnc1)C1CC(=O)N(CCc2c[nH]c3ccc(F)cc23)C1 (centres undefined)	none
O=C(Nc1c(-c2ccccc2)nc2ccccn12)c1ccc(Cl)c([N+](=O)[O-])c1	mHTT CaM bind 67
O=C(NCc1cccs1)c1cc2c(s1)CN(C1CC1)C2	none
Cc1ccc(C)n1-c1ccc(Cc2ccncc2)cc1	mHTT CaM bind 64.9
CCc1ccc(S(=O)(=O)N2CCC(CN3CCC(C)CC3)CC2)cc1	none
CCCC(=O)N1CCCC(COc2ccc(C(=O)N3CCC(C)CC3)cc2)C1 (centres undefined)	none
Cc1ccc2nc(Cc3ccccc3)c(NC(=O)C3CCCCC3)n2c1	mHTT CaM bind 54
COc1ccccc1NC(=O)CN(C)S(=O)(=O)c1ccc2[nH]c3c(c2c1)CCCC3	none
Oc1ccc(C2CC(c3ccccc3O)=NN2)cc1 (centres undefined)	mHTT CaM bind 96
CCS(=O)(=O)N1CCc2[nH]nc(-c3ccc(F)cc3)c2C1	none
CCCCOc1ccccc1/C=c1\sc2nc(-c3cccnc3)nn2c1=O	none
COc1ccc(-c2c(C)[nH]n3c(=O)cc(-c4ccc([N+](=O)[O-])cc4)nc23)cc1	mHTT CaM bind 53.2
Cn1ccnc1SC/C=C/CSc1nccn1C	none
CC(=O)NC1C(OC(=O)C=Cc2ccccc2)OC(COC(C)=O)C(OC(C)=O)C1OC(C)=O (centres undefined)	none
Oc1cc2c(cc1C(c1ccc3c(c1)OCO3)N1CCOCC1)OCO2 (centres undefined)	mHTT CaM bind 94 (no result: Pf apPOL inh)
c1csc(C2Nc3cccc4cccc(c34)N2)c1	mHTT CaM bind 50.1 (no result: Pf apPOL inh)
Cc1nc2c(C(=O)NCc3ccccc3Cl)c[nH]n2c(=O)c1Cc1ccccc1F	none
O=[N+]([O-])c1ccc(C2Nc3cc(Br)ccc3C3C=CCC32)cc1 (centres undefined)	none (no result: Pf apPOL inh)
COCCC(=O)N1CCC(c2nc(C(=O)N3CCCCC3)c(C)o2)CC1	none
COc1cccc(C2Nc3ccccc3NC3=C2C(=O)CC(c2ccccc2)C3)c1OC (centres undefined)	none
Cc1nnc2cc(N3CCN(Cc4csc5c4CCCC5)CC3)cnn12	none
COc1cccc(CNC(=O)c2c[nH]n3c(=O)c(Cl)c(C)nc23)c1	mHTT CaM bind 52
CCNC(=O)c1cc2cc(C)ccc2[nH]1	none
CCCN1C(=O)/C(=C2/SC(=N)NC2=O)c2cc(Br)ccc21	none
COc1cccc(C2CC(c3ccc(I)cc3)Nc3ncnn32)c1OC (centres undefined)	none
Cc1ccc(NC(=O)NCCC2CCN(S(=O)(=O)c3ccc(F)cc3)CC2)cc1	none
CCOc1ccc(Nc2nc(-c3ccccc3)cs2)cc1	none
CCOc1ccc(S(=O)(=O)N=C2C=C(Nc3ccccc3)C(=O)c3ccccc32)cc1	mHTT CaM bind 90
O=[N+]([O-])c1ccc(S(=O)(=O)NCc2cccs2)cc1	none
N=C1NC(=O)/C(=C\c2ccc(-c3cccc(C(F)(F)F)c3)o2)S1	none
COCCn1cc2c3c(cccc31)CN(C(=O)c1cccc(Cl)c1)CC2	mHTT CaM bind 65
O=C(c1csc(N2CCN(c3ccccc3)CC2)n1)N1CCCCC1	none
COc1ccc(NS(=O)(=O)c2ccc(NS(C)(=O)=O)cc2)cc1	Pf apPOL inh 55
O=C(CN1C(=O)C2C3c4ccccc4C(c4ccccc43)C2C1=O)Nc1cccc(Cl)c1 (centres undefined)	mHTT CaM bind 100.3
COc1ccc(C2CC(=O)C3=C(C2)Nc2ccccc2NC3c2ccc(Cl)s2)cc1OC (centres undefined)	mHTT CaM bind 56
Cc1ccc(C)c(C(=O)NC2CCN(c3nnc4ccc(Cl)cn34)CC2)c1	none
CCN1CCCC1CNc1nc(C)nc2sc(C)cc12 (centres undefined)	none
Cc1ccc(NC(=O)c2c(C)sc3c(=O)n(C4CCCCC4)cnc23)cc1C	none
CCOc1ccc(N2CC(c3nnc(NC(=O)C4CC4)o3)CC2=O)cc1 (centres undefined)	none
Cc1nn(S(=O)(=O)c2cccc([N+](=O)[O-])c2)c(C)c1Br	none
COc1ccc(CCC(=O)Nc2ccc(C)cc2Br)cc1	none
O=S(=O)(C1CC1)N1CCC(c2nc(-c3ccncc3)no2)C1 (centres undefined)	none
COc1ccc(C(=O)Nc2nnc(C3CC(=O)N(c4ccc(Cl)cc4)C3)o2)cc1OC (centres undefined)	mHTT CaM bind 76
Oc1ccccc1C=Nc1ccc(O)c(-c2nc3ccccc3s2)c1	none
CCOc1ccc(/C=C2\SC(=NS(=O)(=O)c3ccc(C)cc3)NC2=O)cc1	mHTT CaM bind 51
O=C(CSc1nnc(-c2ccco2)c(-c2ccco2)n1)Nc1cccc(C(=O)O)c1	none
O=C(c1ccsc1)N1CCC(Cn2c(COc3ccccc3)nc3ccccc32)CC1	none
